From PubChem BioAssay (EPA / NIEHS)
Results filed as inconclusive are left out. Some structures have more than one record in an assay (separate samples or runs), and their calls can disagree. Active and inactive are the calls of the source. How the source made its calls, unless noted: active means hit-call score of the fitted dose curve at least 0.9, where 1 is the maximum; inactive means score below 0.9.

Key:
[1] = biological target: Nuclear respiratory factor 1 (Homo sapiens) (UniProt Q16656); assay: ATG_NRF1_CIS: Attagene CIS-FACTORIAL HepG2 Assay for human Nuclear Respiratory Factor 1 (NRF1) Orphan Gene (AID 2282987); conditions: HepG2 NRF1 cis-element reporter, Attagene multiplex; actives raise or lower the signal
Procedure, shortened: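 Transcriptional reporter readout, one component of a 52-endpoint multiplexed HepG2 panel. Exposure 24 h; mRNA detected via RT-PCR and fluorescent capillary electrophoresis; fitting in both directions against DMSO.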

[2] = ATG_NFI_CIS: Attagene CIS-FACTORIAL HepG2 Assay for human Nuclear Factor I (NFI) (AID 2282989); conditions: HepG2 cis-regulatory reporter, NFI response element transcription; actives raise or lower the signal
Procedure, shortened: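 Reporter transcripts were measured by RT-PCR with fluorescent primer extension and capillary electrophoresis 24 h post-treatment. HepG2 cells carried transiently transfected cis-regulated reporter constructs reporting endogenous factor activity; gain or loss fitted against DMSO baseline.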

[3] = biological target: Myc proto-oncogene protein (Homo sapiens) (UniProt P01106); assay: ATG_Myc_CIS: Attagene CIS-FACTORIAL HepG2 Assay for human Myelocytomatosis (Myc) Proto-Oncogene Transcription Factor (AID 2282990); conditions: HepG2, Attagene cis-reporter transcription factor activity; actives raise or lower the signal
Procedure, shortened: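 Fluorescence intensity of reporter-specific cDNA fragments, separated by capillary electrophoresis, gives the signal. Transfected HepG2 cells carrying cis-promoter reporter constructs are incubated with compound for 24 h; DMSO serves as baseline.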

[4] = ATG_NRF2_ARE_CIS: Attagene CIS-FACTORIAL HepG2 Assay for human Nuclear Factor Erythroid 2 Related Factor 2 (NFR2) response to Antioxidant Response Elements (ARE) (AID 2282992); conditions: HepG2 Attagene ARE/NRF2 reporter, transcription factor activity; actives raise or lower the signal;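 on AC50: reporter mRNA level measured by RT-PCR and capillary electrophoresis fluorescence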
Procedure, shortened: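 HepG2 cells transiently transfected with multiplexed cis-regulated reporter transcription units measure endogenous transcription factor activity. Reporter mRNA at 24 h is quantified by RT-PCR, fluorescent labelling and capillary electrophoresis, with bidirectional fitting relative to DMSO.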

[5] = ATG_Oct_MLP_CIS: Attagene CIS-FACTORIAL HepG2 Assay for human Octamer-Binding Transcription Factor (Oct) (AID 2282993); conditions: HepG2 Attagene cis-factorial Oct reporter, mRNA; actives raise or lower the signal
Procedure, shortened: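 Readout is reporter transcript level from RT-PCR with fluorescent primer extension and capillary electrophoresis, fitted in both directions against DMSO. Transfected HepG2 reporter units report endogenous factor activity after 24 h dosing.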

[6] = biological target: Cellular tumor antigen p53 (Homo sapiens) (UniProt P04637); assay: ATG_p53_CIS: Attagene CIS-FACTORIAL HepG2 Assay for human p53 Transcription Factor (AID 2282994); conditions: HepG2 p53 cis-element reporter, Attagene mRNA; actives raise or lower the signal
Procedure, shortened: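 HepG2 cells transiently transfected with multiplexed cis-regulated reporter transcription units read endogenous TF activity. After 24 h compound exposure, reporter mRNA was quantified by RT-PCR, fluorescent labelling, HpaI digestion and capillary electrophoresis; bidirectional fits versus DMSO baseline.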

[7] = BSK_3C_TissueFactor: BioMAP Diversity Plus: 3C Assay for Tissue Factor Biomarker Activity (AID 2282997); conditions: BioMAP 3C HUVEC, tissue factor biomarker readout; actives raise or lower the signal
Procedure, shortened: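 Values derive from bidirectional curve fitting against DMSO of Tissue Factor ELISA signals, taken 24 h after dosing primary human umbilical vein endothelial cells.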

[8] = BSK_3C_uPAR: BioMAP Diversity Plus: 3C Assay for Urokinase-type plasminogen activator receptor (uPAR) Biomarker Activity (AID 2282998); conditions: BioMAP 3C HUVEC, uPAR biomarker ELISA; actives raise or lower the signal
Procedure, shortened: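 Cell-surface uPAR on HUVEC (3C system) read by ELISA at 24 h post-treatment, with DMSO as baseline and fitting in both directions. Parallel cultures stained with SRB to flag overt cytotoxicity.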

[9] = BSK_3C_VCAM1: BioMAP Diversity Plus: 3C Assay for Vascular cell adhesion molecule 1 (VCAM1) Biomarker Activity (AID 2282999); conditions: BioMAP 3C HUVEC, VCAM1 ELISA, cytokine-stimulated; actives raise or lower the signal
Procedure, shortened: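 Human umbilical vein endothelial cells (3C system), biomarker read by ELISA 24 h after dosing; bidirectional fit against DMSO baseline. Cytotoxicity tracked by SRB total-protein staining in parallel cultures at biomarker time.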

[10] = BSK_4H_Eotaxin3: BioMAP Diversity Plus: 4H Assay for Eotaxin 3 Biomarker Activity (AID 2283000); conditions: primary human endothelial cells (HUVEC); actives raise or lower the signal
Procedure, shortened: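 Endothelial primary cells (human umbilical vein) exposed to compound for 24 h. ELISA detection of Eotaxin-3.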

[11] = biological target: human Peroxisome Proliferator-activated Receptor alpha (PPARa), PPARA (gene 5465) (UniProt Q07869); assay: ATG_PPARa_TRANS: Attagene TRANS-FACTORIAL HepG2 Assay for human Peroxisome Proliferator-activated Receptor alpha (PPARa) (AID 2283001; active means hit-call score of the fitted dose curve at least 0.9, where 1 is the maximum)
Procedure, shortened: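 Measures transcriptional activity of an exogenous chimeric PPARa-Gal4 protein in transiently transfected HepG2 cells after 24 h dosing. Reporter mRNA quantified via RT-PCR and capillary electrophoresis; DMSO served as negative control.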

[12] = biological target: human Peroxisome Proliferator-activated Receptor delta (PPARd), PPARD (gene 5467) (UniProt Q03181); assay: ATG_PPARd_TRANS: Attagene TRANS-FACTORIAL HepG2 Assay for human Peroxisome Proliferator-activated Receptor delta (PPARd) (AID 2283002; active means hit-call score of the fitted dose curve at least 0.9, where 1 is the maximum)
Procedure, shortened: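 Fluorescence from capillary electrophoresis of labelled RT-PCR reporter fragments gives the signal; DMSO sets baseline. Cells: HepG2 transiently carrying GAL4-UAS reporter units plus chimeric nuclear receptor-Gal4 proteins, exposed to chemicals for 24 h.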

[13] = read-out: Intercellular Adhesion Molecule 1 (ICAM1), ICAM1 (gene 3383); assay: BSK_3C_ICAM1: BioMAP Diversity Plus: 3C Assay for Intercellular Adhesion Molecule 1 (ICAM1) Biomarker Activity (AID 2283003); conditions: primary human endothelial cells (HUVEC); actives raise or lower the signal
Procedure, shortened: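 Human vascular endothelial primary cells, 3C conditions, 24 h treatment. ICAM-1 by ELISA.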

[14] = biological target: human Retinoic Acid Receptor beta (RARb), RARB (gene 5915) (UniProt P10826); assay: ATG_RARb_TRANS: Attagene TRANS-FACTORIAL HepG2 Assay for human Retinoic Acid Receptor beta (AID 2283004; active means hit-call score of the fitted dose curve at least 0.9, where 1 is the maximum)
Procedure, shortened: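 HepG2, transient MRTU transfection, NR–Gal4 chimera, 24 h treatment; RT-PCR plus CE fluorescence detection of reporter mRNA; gain of signal vs DMSO.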

[15] = biological target: Retinoic acid receptor alpha (Homo sapiens) (UniProt P10276); assay: ATG_RARa_TRANS: Attagene TRANS-FACTORIAL HepG2 Assay for human Retinoic Acid Receptor alpha (RARa) (AID 2283005; active means hit-call score of the fitted dose curve at least 0.9, where 1 is the maximum)
Procedure, shortened: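 HepG2 transiently transfected with multiplex GAL4-UAS reporter units including a human RARa–GAL4 chimera; 24 h compound exposure. Reporter mRNA quantified by RT-PCR, 6-FAM labeling and capillary electrophoresis; gain of signal versus DMSO.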

[16] = BSK_3C_Proliferation: Cell Proliferation Assessment in the BioMAP Diversity Plus: 3C Assay (AID 2283006); conditions: primary human endothelial cells (HUVEC);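 on AC50: potency may reflect either rise or fall in cell number versus DMSO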
Procedure, shortened: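 Proliferation of human vascular endothelial primary cells after 48 h dosing, quantified as SRB-stained protein at 560 nm relative to DMSO.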

[17] = biological target: Peroxisome proliferator-activated receptor gamma (Homo sapiens) (UniProt P37231); assay: ATG_PPARg_TRANS: Attagene TRANS-FACTORIAL HepG2 Assay for human Peroxisome Proliferator-activated Receptor-gamma (PPARg) (AID 2283007; active means hit-call score of the fitted dose curve at least 0.9, where 1 is the maximum)
Procedure, shortened: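 Multiplexed reporter transcription units in HepG2, 24 h dosing, reporter transcripts quantified by fluorescent RT-PCR and capillary electrophoresis. Increase over DMSO scored.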

[18] = biological target: Nuclear receptor subfamily 1 group I member 2 (Homo sapiens) (UniProt O75469); assay: ATG_PXR_TRANS: Attagene TRANS-FACTORIAL HepG2 Assay for human Pregnane X Receptor (PXR) (AID 2283008; active means hit-call score of the fitted dose curve at least 0.9, where 1 is the maximum)
Procedure, shortened: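 HepG2 cells transiently transfected with multiple reporter units, here a PXR-GAL4 chimera driving a GAL4-UAS reporter; 24 h compound exposure. Reporter mRNA measured by RT-PCR, FAM labelling and capillary electrophoresis; gain of signal fitted against DMSO baseline.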

[19] = biological target: human Retinoic Acid Receptor gamma (RARg), RARG (gene 5916) (UniProt P13631); assay: ATG_RARg_TRANS: Attagene TRANS-FACTORIAL HepG2 Assay for human Retinoic Acid Receptor gamma (RARg) (AID 2283009; active means hit-call score of the fitted dose curve at least 0.9, where 1 is the maximum)
Procedure, shortened: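 HepG2, RARg-GAL4 TRANS system, 24 h exposure; reporter mRNA by RT-PCR + CE fluorescence; increase over DMSO.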

[20] = ATG_NF_kB_CIS: Attagene CIS-FACTORIAL HepG2 Assay for human Nuclear Factor Kappa B (NF-kB) (AID 2282991); conditions: HepG2 Attagene cis-factorial NF-kB reporter mRNA; actives raise or lower the signal
Procedure, shortened: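 HepG2, transient multi-reporter transfection, cis promoter elements (endogenous TFs). 24 h exposure. Total RNA → RT → PCR → 6-FAM label → HpaI → CE. Gain/loss vs DMSO.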

Measured: AC50

Sequence of Myc proto-oncogene protein (Homo sapiens) (P01106 whole entry, looked up, the tested form may be a part): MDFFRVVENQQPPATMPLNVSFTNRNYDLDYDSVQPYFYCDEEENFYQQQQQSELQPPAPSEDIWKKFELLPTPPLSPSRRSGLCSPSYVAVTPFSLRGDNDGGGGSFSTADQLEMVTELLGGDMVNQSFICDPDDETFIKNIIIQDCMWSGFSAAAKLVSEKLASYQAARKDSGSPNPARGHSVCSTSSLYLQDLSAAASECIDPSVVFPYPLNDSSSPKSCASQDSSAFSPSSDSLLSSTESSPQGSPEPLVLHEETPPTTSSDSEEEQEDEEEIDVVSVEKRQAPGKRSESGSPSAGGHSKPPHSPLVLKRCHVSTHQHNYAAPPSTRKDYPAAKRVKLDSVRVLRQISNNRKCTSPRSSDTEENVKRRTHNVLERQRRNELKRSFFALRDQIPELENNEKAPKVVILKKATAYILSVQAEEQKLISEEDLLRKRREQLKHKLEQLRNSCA
Sequence of Retinoic acid receptor alpha (Homo sapiens) (P10276 whole entry, looked up, the tested form may be a part): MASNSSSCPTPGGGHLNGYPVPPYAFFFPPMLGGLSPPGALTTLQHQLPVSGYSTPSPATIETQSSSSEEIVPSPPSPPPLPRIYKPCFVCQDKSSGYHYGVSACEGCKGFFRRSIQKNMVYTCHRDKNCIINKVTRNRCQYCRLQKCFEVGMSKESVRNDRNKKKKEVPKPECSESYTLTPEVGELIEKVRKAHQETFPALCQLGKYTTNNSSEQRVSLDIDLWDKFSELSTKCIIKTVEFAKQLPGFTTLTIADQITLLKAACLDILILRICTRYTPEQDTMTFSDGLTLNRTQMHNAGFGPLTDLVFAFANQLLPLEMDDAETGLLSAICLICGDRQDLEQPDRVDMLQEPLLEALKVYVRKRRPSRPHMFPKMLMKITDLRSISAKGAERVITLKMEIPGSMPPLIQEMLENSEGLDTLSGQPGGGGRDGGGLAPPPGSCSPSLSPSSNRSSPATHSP
Sequence of Cellular tumor antigen p53 (Homo sapiens) (P04637 whole entry, looked up): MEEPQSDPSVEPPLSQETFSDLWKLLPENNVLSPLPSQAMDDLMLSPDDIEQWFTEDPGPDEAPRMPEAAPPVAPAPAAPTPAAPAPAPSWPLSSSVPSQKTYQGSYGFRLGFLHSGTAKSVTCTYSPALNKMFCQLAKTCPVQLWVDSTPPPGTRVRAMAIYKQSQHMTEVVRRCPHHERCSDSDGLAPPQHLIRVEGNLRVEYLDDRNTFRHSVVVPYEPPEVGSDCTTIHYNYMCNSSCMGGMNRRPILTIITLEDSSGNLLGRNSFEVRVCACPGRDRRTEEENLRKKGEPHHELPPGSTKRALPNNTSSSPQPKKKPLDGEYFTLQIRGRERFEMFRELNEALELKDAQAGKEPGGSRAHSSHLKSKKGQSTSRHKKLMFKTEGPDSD
Sequence of Nuclear respiratory factor 1 (Homo sapiens) (Q16656 whole entry, looked up): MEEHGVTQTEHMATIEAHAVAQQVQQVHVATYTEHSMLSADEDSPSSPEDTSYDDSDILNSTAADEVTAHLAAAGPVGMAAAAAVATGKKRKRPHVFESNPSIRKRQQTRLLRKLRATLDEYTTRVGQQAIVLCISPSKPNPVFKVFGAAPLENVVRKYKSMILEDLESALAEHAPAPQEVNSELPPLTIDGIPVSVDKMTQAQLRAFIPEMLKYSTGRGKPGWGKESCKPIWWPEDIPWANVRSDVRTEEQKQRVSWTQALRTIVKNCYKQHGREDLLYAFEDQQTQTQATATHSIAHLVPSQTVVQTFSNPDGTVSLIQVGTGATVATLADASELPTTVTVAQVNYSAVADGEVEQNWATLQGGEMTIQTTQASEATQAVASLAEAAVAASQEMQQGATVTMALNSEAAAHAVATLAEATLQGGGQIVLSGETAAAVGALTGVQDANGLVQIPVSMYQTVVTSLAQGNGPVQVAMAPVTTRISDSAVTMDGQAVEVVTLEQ
Sequence of human Retinoic Acid Receptor gamma (RARg), RARG (gene 5916) (P13631 whole entry, looked up, the tested form may be a part): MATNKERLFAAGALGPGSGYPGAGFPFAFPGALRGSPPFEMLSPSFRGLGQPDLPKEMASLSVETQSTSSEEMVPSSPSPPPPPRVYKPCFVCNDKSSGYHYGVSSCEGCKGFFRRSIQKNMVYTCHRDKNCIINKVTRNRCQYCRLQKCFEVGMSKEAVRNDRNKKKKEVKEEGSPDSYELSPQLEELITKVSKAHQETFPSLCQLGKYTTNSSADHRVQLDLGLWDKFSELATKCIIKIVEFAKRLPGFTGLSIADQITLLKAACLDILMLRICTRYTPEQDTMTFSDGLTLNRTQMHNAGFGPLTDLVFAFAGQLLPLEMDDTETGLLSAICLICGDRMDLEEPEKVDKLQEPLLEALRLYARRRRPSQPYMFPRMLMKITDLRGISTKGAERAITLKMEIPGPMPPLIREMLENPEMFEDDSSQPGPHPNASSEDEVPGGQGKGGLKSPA
Sequence of Nuclear receptor subfamily 1 group I member 2 (Homo sapiens) (O75469 whole entry, looked up, the tested form may be a part): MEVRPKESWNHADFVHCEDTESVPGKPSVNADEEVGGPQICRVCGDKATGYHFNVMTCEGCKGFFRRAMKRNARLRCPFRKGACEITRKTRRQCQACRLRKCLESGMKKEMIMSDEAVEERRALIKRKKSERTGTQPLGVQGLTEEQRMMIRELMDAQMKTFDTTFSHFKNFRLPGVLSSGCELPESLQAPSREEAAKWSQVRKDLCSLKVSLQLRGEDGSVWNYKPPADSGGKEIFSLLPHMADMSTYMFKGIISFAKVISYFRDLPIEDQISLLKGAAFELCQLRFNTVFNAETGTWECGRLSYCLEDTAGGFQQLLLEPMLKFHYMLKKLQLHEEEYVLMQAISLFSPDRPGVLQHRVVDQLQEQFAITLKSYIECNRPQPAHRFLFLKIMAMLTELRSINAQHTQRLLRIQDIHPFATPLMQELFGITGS
Sequence of human Peroxisome Proliferator-activated Receptor delta (PPARd), PPARD (gene 5467) (Q03181 whole entry, looked up, the tested form may be a part): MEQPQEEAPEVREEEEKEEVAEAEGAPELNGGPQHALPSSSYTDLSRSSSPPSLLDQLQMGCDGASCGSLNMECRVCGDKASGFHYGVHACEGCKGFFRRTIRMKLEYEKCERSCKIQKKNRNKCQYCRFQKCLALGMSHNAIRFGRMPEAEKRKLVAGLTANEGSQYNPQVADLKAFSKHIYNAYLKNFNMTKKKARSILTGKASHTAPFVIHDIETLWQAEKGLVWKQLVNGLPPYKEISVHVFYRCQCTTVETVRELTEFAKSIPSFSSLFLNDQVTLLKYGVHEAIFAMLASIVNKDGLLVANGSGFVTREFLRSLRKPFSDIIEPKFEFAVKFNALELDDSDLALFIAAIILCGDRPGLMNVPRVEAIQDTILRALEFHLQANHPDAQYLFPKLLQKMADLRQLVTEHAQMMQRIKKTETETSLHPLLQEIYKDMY
Sequence of human Peroxisome Proliferator-activated Receptor alpha (PPARa), PPARA (gene 5465) (Q07869 whole entry, looked up, the tested form may be a part): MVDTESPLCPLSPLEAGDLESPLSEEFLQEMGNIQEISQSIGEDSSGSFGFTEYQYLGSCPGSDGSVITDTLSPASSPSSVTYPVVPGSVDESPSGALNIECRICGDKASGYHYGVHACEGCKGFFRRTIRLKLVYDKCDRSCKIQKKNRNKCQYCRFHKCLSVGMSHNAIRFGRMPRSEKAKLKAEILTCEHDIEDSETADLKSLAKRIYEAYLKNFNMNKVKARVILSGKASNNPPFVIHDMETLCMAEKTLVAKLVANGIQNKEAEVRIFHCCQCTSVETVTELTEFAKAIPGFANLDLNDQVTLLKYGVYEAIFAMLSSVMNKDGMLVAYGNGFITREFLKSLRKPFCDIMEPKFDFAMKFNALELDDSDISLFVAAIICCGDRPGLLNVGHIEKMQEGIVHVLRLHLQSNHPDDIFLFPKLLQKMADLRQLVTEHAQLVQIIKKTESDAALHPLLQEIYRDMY
Sequence of Peroxisome proliferator-activated receptor gamma (Homo sapiens) (P37231 whole entry, looked up): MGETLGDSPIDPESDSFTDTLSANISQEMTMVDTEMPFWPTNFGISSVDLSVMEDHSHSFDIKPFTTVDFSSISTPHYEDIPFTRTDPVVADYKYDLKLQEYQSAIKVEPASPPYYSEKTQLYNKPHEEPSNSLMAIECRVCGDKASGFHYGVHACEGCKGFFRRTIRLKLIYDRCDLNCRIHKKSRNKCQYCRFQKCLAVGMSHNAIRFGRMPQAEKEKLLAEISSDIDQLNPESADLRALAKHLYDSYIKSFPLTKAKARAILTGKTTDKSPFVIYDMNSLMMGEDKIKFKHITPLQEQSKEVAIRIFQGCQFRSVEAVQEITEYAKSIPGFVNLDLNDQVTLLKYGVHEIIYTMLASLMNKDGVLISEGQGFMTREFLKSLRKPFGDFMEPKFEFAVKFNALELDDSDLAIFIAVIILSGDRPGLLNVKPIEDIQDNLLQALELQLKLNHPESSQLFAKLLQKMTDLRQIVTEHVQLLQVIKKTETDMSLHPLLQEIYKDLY
Sequence of human Retinoic Acid Receptor beta (RARb), RARB (gene 5915) (P10826 whole entry, looked up, the tested form may be a part): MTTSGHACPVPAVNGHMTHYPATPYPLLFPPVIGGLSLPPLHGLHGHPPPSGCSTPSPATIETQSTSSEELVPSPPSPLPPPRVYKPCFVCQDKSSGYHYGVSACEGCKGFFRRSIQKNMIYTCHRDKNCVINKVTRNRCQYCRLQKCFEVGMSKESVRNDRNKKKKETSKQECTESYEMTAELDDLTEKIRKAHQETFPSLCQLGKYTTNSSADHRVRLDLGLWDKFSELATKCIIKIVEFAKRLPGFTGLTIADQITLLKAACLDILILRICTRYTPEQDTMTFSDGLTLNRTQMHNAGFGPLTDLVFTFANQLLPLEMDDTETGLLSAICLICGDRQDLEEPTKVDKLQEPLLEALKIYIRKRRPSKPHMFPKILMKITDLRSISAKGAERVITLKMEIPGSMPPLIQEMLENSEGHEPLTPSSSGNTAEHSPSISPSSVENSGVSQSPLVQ

CCCOC(=O)c1ccc(O)cc1
inactive: [1] | [2] | [3] | [4] | [5] | [6] | [7] | [8] | [9] | [10] | [11] | [12] | [13] | [14] | [15] | [16] | [18] | [19]
active: [4] 77.7 µM | [5] 168 µM | [17] 45.6 µM | [18] 100 µM

CC[C@H](C)[C@@H](C(=O)O)n1sc2ccccc2c1=O
active: [4] 73.8 µM | [17] 100 µM
not listed: [11] | [12] | [19] | [20]
inactive: all other assays above

CC(C)(C)c1cccc(C(C)(C)C)c1O
active: [2] 159 µM | [3] 152 µM | [4] 167 µM | [5] 166 µM | [6] 177 µM | [16] 36.4 µM | [18] 60.2 µM
not listed: [11]
inactive: all other assays above

CCC(C)(C)C1CCC(O)CC1 (stereo unspecified)
not listed: [11] | [15] | [19]
inactive: all other assays above

Cc1cc(CCN2CCN(c3nsc4ccccc34)CC2)cc2c1NC(=O)CC2(C)C
inactive: [1] | [2] | [3] | [20] | [6] | [12] | [14] | [19]
active: [4] 4.32 µM | [5] 8.81 µM | [7] 26.9 µM | [8] 26.6 µM | [9] 33.2 µM | [10] 33.6 µM | [13] 38.3 µM | [16] 18.6 µM | [17] 3.26 µM | [18] 0.742 µM

CN1CCC[C@H]1c1cccnc1
not listed: [6] | [12] | [14] | [15] | [19] | [20]
inactive: all other assays above
